An excerpt weighted towards active compounds, which were near 21% of everything screened.
Pf growth 96h – Primary qHTS for delayed death inhibitors of the malarial parasite plastid, 96 hour incubation; Potency, µM (doses to about 28.7 µM), actives largely listed as inhibitors; P. falciparum luciferase reporter growth, 96 h; 320,000 tested, 6.9% active
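96 h incubation, 37 C, 5% CO2, of luciferase-reporter P. falciparum-infected RBCs (2% hematocrit, 0.05% parasitemia final) with test compounds; endpoint luminescence.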
NS1 function inh – qHTS Assay for Inhibitors of Influenza NS1 Protein Function; Potency, µM (top dose mostly 46.1 µM); 270,000 tested, 0.4% active; AID 2326, 2010; calls by dose curve; further: actives are rising curves; nearly all actives have a fitted effect of over 50% in size
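A cell-based growth assay was used: compounds that relieve NS1-induced slow growth of budding yeast raise OD600. Assay medium was yeast nitrogen base with ammonium sulphate and -URA supplement, pH 6.0, with 2% galactose.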
Pf growth 48h – Primary qHTS for delayed death inhibitors of the malarial parasite plastid, 48 hour incubation; P. falciparum luciferase growth in erythrocytes, 48 h; AID 504832, 2011; Potency, µM (series often up to 28.7 µM), usual class: inhibitors; 310,000 tested, 5.9% active
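Cell-based growth assay: transgenic P. falciparum expressing firefly luciferase, cultured in red cells within RPMI 1640 containing 0.5% w/v Albumax, 24 mM bicarbonate and gentamycin. A drop in luciferase activity indicates inhibition.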
Shiga toxin inh – A qHTS for Small Molecule Inhibitors of Shiga Toxin; Vero cells, Shiga toxin protein synthesis inhibition reporter; inhibition, % at 38.7 µM; 290,000 tested, 9.2% active; AID 2315, 2010; in the data active means inhibition mostly above about 28%, no sharp cut-off; inactive means mostly below about 43%
Cycloheximide cs – Cycloheximide Counterscreen for Small Molecule Inhibitors of Shiga Toxin. cell reporter, cycloheximide protein synthesis inhibition counterscreen. max response, %. 300,000 tested, 12% active; in the data active means max response mostly above about 13%, no sharp cut-off; inactive means mostly below about 14%; further: read at 38.3 µM for the half of the compounds with a filed dose
SARS PLpro yeast – qHTS of Yeast-based Assay for SARS-CoV PLP; S. cerevisiae expressing SARS-CoV PLpro, growth rescue; Potency, µM (top dose mostly 32.9 µM), actives largely listed as activators; 330,000 tested, 0.19% active; AID 485353, 2010; calls by dose curve; further: nearly all actives have a fitted effect of over 55% in size
Each line names hits and unclear results; the compound was inactive in the other large screens. Unless noted, the call rests on the fitted dose curve; in most records, active means well fitted inhibition curve with a large enough effect; inconclusive means small, poorly fitted or top-dose-only effect, or another doubt; inactive means no such curve, though single readings can be large or run the other way.

CCCCNC(=O)[C@H]1C[C@H]1[C@@H](O)[C@H](CO)NC(=O)[C@H](COCc1ccccc1)NC(=O)OC(C)(C)C	none
CCN1CCN(c2ccc(S(=O)(=O)N3CCCCC3)cc2NC(=O)CC(C)c2ccccc2)CC1 (configuration not stated)	Pf growth 96h inconclusive, Pf growth 48h 9.3µM (no result: NS1 function inh, Shiga toxin inh, Cycloheximide cs)
Cc1c(C(=O)Nc2cccc(Cl)c2)c2ccccn2c1CCc1ccncc1	Pf growth 96h inconclusive, Shiga toxin inh 37.1
Cc1cccc(C(=O)OCC(=O)Nc2c(C)n(C)n(-c3ccccc3)c2=O)c1O	none (no result: Pf growth 96h, NS1 function inh, Pf growth 48h, Shiga toxin inh, Cycloheximide cs)
COC(=O)[C@]1(CC(C)C)N[C@H](c2ccc(SC3CCCCC3)c(OC)c2)[C@@H]2C(=O)N(C)C(=O)[C@@H]21	Pf growth 96h 8.28µM, Pf growth 48h inconclusive (no result: NS1 function inh, Shiga toxin inh, Cycloheximide cs)
COC(=O)c1cc(O)c(OCc2ccccc2)c(O)c1	Cycloheximide cs 18
CC1CCCCC1NS(=O)(=O)c1ccc2c(c1)CC(=O)N2C (configuration not stated)	Pf growth 96h inconclusive, Pf growth 48h inconclusive
C/C(=N\NC(=O)C1COc2ccccc2O1)c1ccc(N2CCOCC2)cc1 (configuration not stated)	none (no result: NS1 function inh)
N[C@@H](Cc1ccccc1)c1nnc(SC/C=C/c2ccccc2)o1	none
Cc1onc(-c2ccccc2Cl)c1C(=O)N1CCN(c2ncccn2)CC1	none
O=C(CSc1nnc(C2CCCCC2)o1)Nc1ccccc1Cl	Shiga toxin inh 71.2
COc1ccc2oc(-c3ccco3)cc(=O)c2c1	Pf growth 96h inconclusive, Shiga toxin inh 68, Cycloheximide cs 50
COc1ccc(C2Nc3cccc4cccc(c34)N2)cc1Br	Pf growth 96h inconclusive, Pf growth 48h 10µM
Cc1cc(N2CCOCC2)ccc1/C=C\[N+](=O)[O-]	none
COc1ccc(C(C)(C)C)cc1NC(=O)COC(=O)c1ccc([N+](=O)[O-])o1	none
COc1ccc(-c2c(C)nn3c(N4CCN(Cc5ccccc5)CC4)cc(C)nc23)cc1OC	NS1 function inh inconclusive (no result: Pf growth 48h)
Cc1ccc(C(C(=O)NC(C)(C)C)N(Cc2ccccc2)C(=O)c2snc(C(N)=O)c2N)o1 (configuration not stated)	Pf growth 48h inconclusive (no result: NS1 function inh)
C/C(=N\Nc1ccccn1)c1cccs1	Shiga toxin inh 93, Cycloheximide cs 46 (no result: NS1 function inh)
CCOC(=O)c1nnn(-c2nonc2N)c1CN1CCCC1	Pf growth 96h 0.66µM
CC1CCCN(CCCN2C(=O)C3C(C(=O)Nc4ccc(Cl)cc4)C4C=CC3(O4)C2C(=O)NC2CCCCC2)C1 (configuration not stated)	Pf growth 48h inconclusive
COc1ccc2sc(-c3ccccc3OC)c(-c3ccc4c(c3)OCCO4)c2c1	Pf growth 96h 2.62µM, Pf growth 48h 10.4µM (no result: NS1 function inh, Shiga toxin inh, Cycloheximide cs)
O=C1NCCN(Cc2ccoc2)C1CC(=O)N(CCO)Cc1ccccc1 (configuration not stated)	Pf growth 96h inconclusive, Pf growth 48h inconclusive
COc1ccc2c(c1)C(=O)CC(c1ccccc1F)O2 (configuration not stated)	Shiga toxin inh 35.9, Cycloheximide cs 12.8
O=C(Nc1ccc(Br)cc1)c1cc(-c2cccs2)on1	Shiga toxin inh 114, Cycloheximide cs 22
O=C(On1c(-c2ccccc2)nc2ccccc2c1=O)c1ccco1	Pf growth 48h inconclusive (no result: SARS PLpro yeast)
CCCSc1nnc(Sc2nnnn2-c2ccccc2)s1	Pf growth 48h 13µM (no result: Pf growth 96h)
O=C(O)CSc1ccn(Cc2ccccc2)c1	none (no result: Pf growth 96h, Pf growth 48h, Shiga toxin inh, Cycloheximide cs, SARS PLpro yeast)
CC1CCCC(NC(=O)COC(=O)CCC(=O)c2ccc(F)cc2)C1C (configuration not stated)	none (no result: Pf growth 96h, NS1 function inh, Pf growth 48h, Shiga toxin inh, Cycloheximide cs)
O=C(O)/C=C/C(=O)N1Cc2cc3ccccc3nc2C1	none
CCc1cccc(NS(=O)(=O)c2c(C)n[nH]c2C)c1	Pf growth 96h 13µM, Pf growth 48h inconclusive

Compound activity from PubChem BioAssay.
